# In PubChem BioAssay AID1463 (National Center for Advancing Translational Sciences (NCATS), 2008):
# Among all 280,000 compounds or so, about 2,600 (0.93%) were called active. Roughly 8% stayed inconclusive and do not appear here. Calls come from the whole dose curve; as a rule, active = well fitted curve in the direction sought with a large enough effect; inconclusive = small, poorly fitted or top-dose-only effect; inactive = flat fitted curve, though single readings scatter. The sample as a whole holds a higher share of actives than the screen did.
# Assay: Counterscreen qHTS for Inhibitors of Tau Fibril Formation, Fluorescence Polarization; note: nearly all actives have a fitted effect of over 55% in size
# Details: tau K18 P301L (four-repeat tau fragment) Alexa594 fluorescence, heparin fibrillization; series mostly up to 57.7 µM; activity change, negative = decrease: at the top concentration
# How it was run: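 Human K18 P301L tau (15 uM unlabeled plus 0.24 uM Alexa 594-labeled, final) in 100 mM sodium acetate pH 7 was mixed with compound and 20 uM heparin and incubated 6 hr at 37 C.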
# % is set by controls: 0 for no effect and ±100 for the full control effect; potency is the fitted concentration of half-maximal effect; tags give direction and shape of the fitted curve or compound fluorescence and quenching.
SMILES,"activity change, negative = decrease",Potency
CCOC(=O)/C(=N\Nc1ccccc1[N+](=O)[O-])c1csc(Nc2ccccc2)n1,,7.08 µM [quencher] (active)
COc1ccc(C(=O)N2CCC(c3nc4ccccc4o3)CC2)cc1,5.71% (inactive),
COc1ccc(NC(=O)Nc2ccc3nsnc3c2)cc1,,15.8 µM [quencher] (active)
O=C(NCCc1c[nH]c2ccccc12)C(=O)NCC1CCCO1 (stereo not drawn),0.306% (inactive),
CC(=O)Nc1ccc(NC(=O)CSc2ncnc3c2cnn3Cc2ccccc2)cc1,4.33% (inactive),
COc1ccc2[nH]cc(CCNc3ncnc4ccc(-c5ccccc5CN(C)C)cc34)c2c1,-18.8% (inactive),
Cc1ccccc1NC(=S)NNC(=O)c1cccc(Br)c1,-9.27% (inactive),
COc1ccc(/C=N/NC(=O)Nc2ccc3nsnc3c2)c(OC)c1,-23.2% (inactive),
O=C(N/N=C/c1ccc([N+](=O)[O-])cc1)C(=O)N1CCCC1,4.17% (inactive),
Cc1ccc(CSc2nc3cccnc3n2Cc2ccc(C(=O)NC3CC3)cc2)cc1,2.64% (inactive),
COc1ccc(-c2c(C)cc3oc(=O)cc(-c4ccccc4)c3c2C)cc1F,-24.1% [at 81.3 µM] (inactive),
CCOC(=O)c1csc(NC(=O)Nc2cccc(OC)c2)n1,-1.36% (inactive),
CN(c1ccc(OCC(=O)OCC(=O)Nc2cccc([N+](=O)[O-])c2)cc1)S(=O)(=O)c1ccc(F)cc1,,10 µM [quencher] (active)
CCOC(=O)N1CCN(CCC(=O)Nc2cc(OC)ccc2OC)CC1,9.73% (inactive),
COc1ccc(N=C(C)c2sc3ccccc3c2O)cc1,-23.8% (inactive),
CCOc1ccccc1CNC(=O)Nc1cn(CC(C)C)c(=O)c2ccccc12,-18.9% (inactive),
N#C/C(=C/c1ccc(-c2ccccc2[N+](=O)[O-])o1)C(=O)NCCN1CCCCC1,-11.3% (inactive),
Cc1cc(NC(=O)Nc2ccccc2)n(-c2ccccc2)n1,-4.86% (inactive),
Cc1ccc(NC(=O)c2cc(-c3ccc(C)o3)nc3ccccc23)nc1,-11.4% (inactive),
Oc1ccc(N=Cc2sc3ccccc3c2Cl)cc1,,10 µM [quencher] (active)
COC(=O)CCNC(=O)c1ccc2[nH]c(C)c(C)c2c1,-13.3% (inactive),
Cc1ccc(C)c(N2CCN(C(=O)C3CCC(CNS(=O)(=O)c4cccs4)CC3)CC2)c1 (stereo not drawn),-20% (inactive),
Cc1cc(NC(=O)c2cccc(Cl)c2)ccc1-c1cc2ccccc2oc1=O,-26.8% (inactive),
COc1ccc(/C=N/Nc2nc3ccccc3o2)cc1OC,-22.7% (inactive),
O=C(Cc1ccc(Cl)cc1)NCC(c1cccs1)S(=O)(=O)c1ccc(Cl)cc1 (stereo not drawn),-21.3% (inactive),

SMILES,"activity change, negative = decrease",Potency
NS(=O)(=O)c1ccc(Nc2nc(-c3ccccc3)cs2)cc1,,15.8 µM [quencher] (active)
CC(=O)Nc1nc(C)c(-c2csc(Nc3ccc(S(N)(=O)=O)cc3)n2)s1,-27.7% (inactive),
CC(C)S(=O)(=O)c1csc(NC(=O)Nc2ccc(Cl)cc2)c1Cl,,25.1 µM [quencher] (active)
O=C(Nc1cccc(Cl)c1)OCc1ccccn1,-16.9% (inactive),
CCOc1ccc(NC(=O)c2ncoc2-c2ccco2)cc1,-18.1% (inactive),
O=C(Nc1ccccc1F)C(c1ccccc1)N1Cc2ccccc2C1=O (stereo not drawn),-6.79% (inactive),
CCN(CCCNC(=O)c1cc2c(=O)n(CC)c3ccccc3c2s1)Cc1ccccc1,-15.7% (inactive),
CCc1ccc(NC(=O)c2cnc3c(-c4ccccc4)c(C)nn3c2C)cc1,-13.4% (inactive),
Cn1c(=O)c2c(ncn2CC(=O)Nc2cccc(C(F)(F)F)c2)n(C)c1=O,-20% (inactive),
Cn1c(C(=O)N2CCC(C(=O)N3CCN(c4ccccc4)CC3)CC2)cc2sccc21,-5.95% (inactive),
CCOC(=O)c1ccc(NC(=O)CCn2cnnn2)cc1,-11.4% (inactive),
O=C(CN1CCN(c2ccc(O)cc2)CC1)Nc1cc(S(=O)(=O)N2CCOCC2)ccc1Cl,-11.7% (inactive),
Cc1nn(Cc2ccc(F)cc2)c(C)c1NC(=O)c1cc(CC(C)C)on1,-6.55% (inactive),
O=C(Nc1ccccc1)Nc1nc2ccccc2s1,-24.8% (inactive),
O=[N+]([O-])c1ccc(N/N=C/c2ccccc2)cc1,,8.91 µM [quencher] (active)
Cc1cc2c(cc1S(=O)(=O)CCC(=O)Nc1ccc(OC(F)(F)F)cc1)OCC(=O)N2,-24.4% (inactive),
Cc1ccc(Nc2ccc3cc(S(=O)(=O)N4CCCCC4)ccc3n2)cc1F,,7.08 µM [quencher] (active)
CC(C)(C)c1ccc(NC(=O)NCc2ccco2)cc1,-22.4% (inactive),
CSc1nc(-c2ccccc2Cl)nc2c1Cc1c(CO)cnc(C)c1O2,2.81% (inactive),
Cc1cccc(NC(=O)c2cccc(C(F)(F)F)c2)c1,-17.5% (inactive),
Cc1ccc(-n2ncc(C(=O)N(C)Cc3ccccc3)c2-n2cccc2)cc1,-3.21% (inactive),
COc1ccc(N2CCN(c3ccc([N+](=O)[O-])cc3Cl)CC2)cc1,-9.58% (inactive),
COC(=O)c1ccc(NC(=O)CCc2c(C)nn(-c3ccc(N4CCCC4)nn3)c2C)cc1,-12.2% (inactive),
COC(=O)CSc1nccc(-c2cccs2)n1,0.872% (inactive),
COc1ccc(-c2c(C)cc3oc(=O)cc(-c4ccccc4)c3c2C)cc1OC,-21.6% [at 81.3 µM] (inactive),

SMILES,"activity change, negative = decrease",Potency
O=C1CN(C(=O)Nc2ccccc2C(F)(F)F)C(c2ccccc2)c2c(sc3c2CCCC3)N1 (stereo not drawn),-4.27% (inactive),
Cc1ccc(-c2csc(NC(=O)c3cnccn3)n2)cc1C,6.03% (inactive),
Cn1c(=O)c2c(nc(N/N=C/c3cccs3)n2Cc2ccc(Br)cc2)n(C)c1=O,,14.1 µM [quencher] (active)
Cc1ccc2[nH]cc(CCCN3C(=O)c4ccccc4C3=O)c2c1,,25.1 µM [quencher] (active)
Cc1csc(NC(=O)Nc2ccccc2[N+](=O)[O-])n1,-19.4% (inactive),
CC(C)S(=O)(=O)c1oc(-c2ccc(F)cc2)nc1S(=O)(=O)c1ccc(F)cc1,-7.98% (inactive),
O=C(O)c1ccc2c(c1)N(Cc1ccc(F)cc1)C(=O)c1ccccc1S2=O (stereo not drawn),0.615% (inactive),
COc1ccc(OC)c(NC(=O)CCN2CCC(C)CC2)c1,-2.57% (inactive),
Cc1ccc(Nc2ccccc2N)cc1,-26.2% (inactive),
Cc1cc(C)c(NC(=O)CN2C(=O)c3cccnc3Oc3ccc(Cl)cc32)c(C)c1,-15.1% (inactive),
COc1ccc(OC)c(Nc2nc(-c3ccc(O)c(O)c3)cs2)c1,,14.1 µM [quencher] (active)
CN=c1scc(-c2cc(OC)ccc2OC)n1/N=C/c1c(C)[nH]c2ccccc12,,12.6 µM [quencher] (active)
O=C(N/N=C/c1ccc([N+](=O)[O-])o1)c1cccc(S(=O)(=O)N2CCOCC2)c1,-23.1% (inactive),
Cc1cc2c(cc3c(SCc4cccc(Cl)c4)nnc(C)n32)o1,-16.2% (inactive),
O=C(CSCc1cnn(-c2ccccc2)c1-n1cccc1)NCc1ccccc1Br,-5.24% (inactive),
Oc1ccc(CNc2ccccc2O)cc1,,17.8 µM [quencher] (active)
O=C(NCCc1ccccc1)c1cnc2sc(N3CCCC3)nn2c1=O,3.82% (inactive),
O=[N+]([O-])c1ccccc1NCc1ccc(Cl)cc1,-16.6% (inactive),
CCc1ccc(NC(=O)c2cc(S(=O)(=O)NC3CCCCCC3)ccc2F)cc1,-23.9% (inactive),
CCNc1nc(NCC)nc(N/N=C/c2ccc(O)c(OC)c2)n1,-22.5% (inactive),
COc1ccccc1CNC(=O)c1ccc(NC(=O)N2CC(C)Sc3ccccc32)cc1 (stereo not drawn),-23.7% (inactive),
CCN1CCN(c2ncnc3c2cnn3-c2ccc(C)c(C)c2)CC1,-19.4% (inactive),
COc1ccc(/C=N\NC(=O)c2sc(N)nc2C)cc1OC,-14.1% (inactive),
COc1cccc(NC(=S)NCc2ccco2)c1,1.26% (inactive),
COc1ccc(-c2csc(NC(=O)CCCc3cccs3)n2)cc1,-2.65% (inactive),

SMILES,"activity change, negative = decrease",Potency
CCOC(=O)C1=C(C)N=C2c3ccccc3C(=O)C2C1c1ccc(Br)cc1 (stereo not drawn),,11.2 µM [quencher] (active)
CC(C)(C)OC(=O)N1CCC(c2c(C(=O)N3CCc4ccccc4C3)cnn2-c2ccc(F)cc2)CC1,-6.75% (inactive),
O=c1oc2ccccc2cc1-c1csc(Nc2ccc(O)cc2)n1,,14.1 µM [quencher] (active)
COc1ccc(/C=N/Nc2ncnc3sc4c(c23)CCCC4)cc1O,,14.1 µM [quencher] (active)
Cc1c(C(=O)Nc2cccc(Cl)c2)oc2ccc(S(=O)(=O)N3CCOCC3)cc12,-21.2% (inactive),
CCc1ccc2nc3sc(C(=O)Nc4nnc(CC)s4)c(N)c3cc2c1,-25.2% (inactive),
Cc1c(O)cc(O)c2c(=O)c(-c3ccc(O)cc3)coc12,1.54% (inactive),
CC(=O)COc1ccc2c(-c3ccccc3)cc(=O)oc2c1,-1.82% (inactive),
CC(C)Cn1c(C2CC(=O)N(c3ccccc3Cl)C2)nc2ccccc21 (stereo not drawn),-3.59% (inactive),
Cc1ccccc1CSc1nc2c([nH]c3ccccc32)c(=O)n1C,-4.83% (inactive),
Cc1ccccc1CNC(=O)c1cccc(NC(=O)c2nsc3ccccc23)c1,-28.9% (inactive),
O=C(Nc1ccc2ccccc2c1)Nc1ccc2snnc2c1,,4.47 µM [quencher] (active)
CCSC1=C(C#N)C(=O)n2c1cc1c2CCCC1,,31.6 µM [quencher] (active)
Cc1cc(/C=N/NC(=O)c2cccnc2)c(C)n1CC(C)C,-4.42% (inactive),
Cc1ccc2onc(CC(=O)N3CCN(c4ccc(Cl)cc4)CC3)c2c1,2.99% (inactive),
CN1C(=O)C(CC(=O)Nc2ccccc2)S/C1=N/c1nccs1 (stereo not drawn),-2.38% (inactive),
CCN1CCN(CCCNC(=O)c2cnn(-c3ccc(C)cc3C)c2C2CCN(C(=O)OC(C)(C)C)CC2)CC1,-19.1% (inactive),
COc1ccc(Nc2ncnc3ccc(OC)cc23)cc1,-27.8% (inactive),
CC(=O)Nc1ccc(NC(=O)C2CCCN(S(=O)(=O)c3ccc4c(c3)CCCC(=O)N4)C2)cc1 (stereo not drawn),2.46% (inactive),
Cc1nc(C)c(-c2csc(NCCc3ccccc3)n2)s1,-27.9% (inactive),
COc1ccc(NC(=O)c2cnc(Nc3ccc(C)c(Cl)c3)c3ccccc23)cc1OC,-13% (inactive),
c1ccc2sc(NN=C3CCCC3)nc2c1,-19.4% (inactive),
O=[N+]([O-])c1cc(Br)c(O)c(/C=N/Nc2nc3ccccc3s2)c1,,7.94 µM [quencher] (active)
